Measured values reported in PubChem BioAssay (EPA / NIEHS).
Calls of active or inactive are those of the source. How the source made its calls: active means hit-call score of the fitted dose curve at least 0.9, where 1 is the maximum; inactive means score below 0.9.

Assay: ATG_NF_kB_CIS: Attagene CIS-FACTORIAL HepG2 Assay for human Nuclear Factor Kappa B (NF-kB) (AID 2282991)
Conditions: HepG2 Attagene cis-factorial NF-kB reporter mRNA; actives raise or lower the signal
Outline: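 HepG2 cells transfected with cis-promoter-driven reporter units, so endogenous transcription factor activity is measured. Reporter mRNA quantified 24 h after dosing by RT-PCR and capillary electrophoresis, with bidirectional fitting against DMSO.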

| Structure (SMILES) | outcome | AC50 |
| --- | --- | --- |
| C=COCCOCCOCCOC=C | inactive |  |
| CC(O)C(C)O (centres undefined) | inactive |  |
| Nc1cc(Cl)c(O)c(Cl)c1 |  | 46.8 µM (active) |
| CN(C)CCOCCN(C)C | inactive |  |
| O=C(O)Cc1cccc2ccccc12 | inactive |  |
| CNCCCC12CCC(c3ccccc31)c1ccccc12 | inactive |  |
| CCCc1ccccc1O | inactive |  |
| C=C[C@@H](C)CCC=C(C)C | inactive |  |
| O=S(=O)(O)c1ccc(O)c2ncccc12 | inactive |  |
| CCC(C(=O)NC(N)=O)c1ccccc1 (centres undefined) | inactive |  |
| c1cc(C(c2ccc(OCC3CO3)cc2)c2ccc(OCC3CO3)cc2)ccc1OCC1CO1 (centres undefined) |  | 100 µM (active) |
| CCCCCC=CCC(=O)OC | inactive |  |
| CCC(C)CCCC(C)(C)O (centres undefined) | inactive |  |
| COCCCOc1ccnc(CS(=O)c2nc3ccccc3[nH]2)c1C (centres undefined) | inactive |  |
| CC(C)(C#N)c1cc(Cn2cncn2)cc(C(C)(C)C#N)c1 | inactive |  |
| C=C(C)C(=O)Nc1ccc(Cl)c(Cl)c1 | inactive |  |
| C=CC(=O)NCOCC(C)C | inactive |  |
| CCCCCCCCCCCCN(CCCCCCCCCCCC)CCCCCCCCCCCC | inactive |  |
| CC1CCC2CC1C2(C)C (centres undefined) | inactive |  |

| Structure (SMILES) | outcome | AC50 |
| --- | --- | --- |
| c1ccc2[nH]ccc2c1 | inactive |  |
| O=c1[nH]nnc2ccccc12 | inactive |  |
| Clc1ccc(Cl)c(Cl)c1Cl | inactive |  |
| CCCCCCCCCCCCCOS(=O)(=O)O | inactive |  |
| O=C(O)CCCCCCCC(=O)O | inactive |  |
| CCN(CC)CCOC(=O)c1ccc(N)cc1 | inactive |  |
| O=C1O[C@@H]2[C@@H](O)[C@H](O)O[C@@H]2[C@H]1O | inactive |  |
| CC(CN1c2ccccc2Sc2ccccc21)N(C)C (centres undefined) | inactive |  |
| C/C=C(\C)C(=O)OCc1ccccc1 | inactive |  |
| CCC(O)CO (centres undefined) | inactive |  |
| CCN(CC)c1ccc(C(=C2C=CC(=[N+](CC)CC)C=C2)c2ccc(S(=O)(=O)O)cc2S(=O)(=O)[O-])cc1 | inactive |  |
| COCCOCCOCCOCCOCCO | inactive |  |
| CCc1ccc(C=O)cc1 | inactive |  |
| O=C(Oc1ccccc1)c1ccc(O)cc1 | inactive |  |
| Cc1cccc(C)c1C | inactive |  |
| CCCCc1ccc(N)cc1 | inactive |  |
| NC(N)=NC(=O)c1nc(Cl)c(N)nc1N | inactive |  |
| CCCC(C)C=O (centres undefined) | inactive |  |
| O=C(O)CCCCC1CCSS1 (centres undefined) | inactive |  |

Assay: ATG_NRF2_ARE_CIS: Attagene CIS-FACTORIAL HepG2 Assay for human Nuclear Factor Erythroid 2 Related Factor 2 (NFR2) response to Antioxidant Response Elements (ARE) (AID 2282992)
Conditions: HepG2 Attagene ARE/NRF2 reporter, transcription factor activity; actives raise or lower the signal
Outline: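 Endogenous transcription factor activity read out as reporter transcript levels (RT-PCR plus capillary electrophoresis, fluorescence) in transiently transfected HepG2 cells. Measured at 24 h after dosing; gain or loss of signal fitted versus DMSO.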

| Structure (SMILES) | outcome | AC50 |
| --- | --- | --- |
| C=COCCOCCOCCOC=C | inactive |  |
| CC(O)C(C)O (centres undefined) | inactive |  |
| Nc1cc(Cl)c(O)c(Cl)c1 |  | 26.5 µM (active) |
| CN(C)CCOCCN(C)C | inactive |  |
| O=C(O)Cc1cccc2ccccc12 | inactive |  |
| CNCCCC12CCC(c3ccccc31)c1ccccc12 | inactive |  |
| CCCc1ccccc1O | inactive |  |
| C=C[C@@H](C)CCC=C(C)C | inactive |  |
| O=S(=O)(O)c1ccc(O)c2ncccc12 | inactive |  |
| CCC(C(=O)NC(N)=O)c1ccccc1 (centres undefined) | inactive |  |
| c1cc(C(c2ccc(OCC3CO3)cc2)c2ccc(OCC3CO3)cc2)ccc1OCC1CO1 (centres undefined) | inactive |  |
| CCCCCC=CCC(=O)OC | inactive |  |
| CCC(C)CCCC(C)(C)O (centres undefined) | inactive |  |
| COCCCOc1ccnc(CS(=O)c2nc3ccccc3[nH]2)c1C (centres undefined) |  | 36.4 µM (active) |
| CC(C)(C#N)c1cc(Cn2cncn2)cc(C(C)(C)C#N)c1 | inactive |  |
| C=C(C)C(=O)Nc1ccc(Cl)c(Cl)c1 |  | 13.6 µM (active) |
| C=CC(=O)NCOCC(C)C |  | 54.6 µM (active) |
| CCCCCCCCCCCCN(CCCCCCCCCCCC)CCCCCCCCCCCC | inactive |  |
| CC1CCC2CC1C2(C)C (centres undefined) | inactive |  |

| Structure (SMILES) | outcome | AC50 |
| --- | --- | --- |
| c1ccc2[nH]ccc2c1 | inactive |  |
| O=c1[nH]nnc2ccccc12 | inactive |  |
| Clc1ccc(Cl)c(Cl)c1Cl | inactive |  |
| CCCCCCCCCCCCCOS(=O)(=O)O | inactive |  |
| O=C(O)CCCCCCCC(=O)O | inactive |  |
| CCN(CC)CCOC(=O)c1ccc(N)cc1 | inactive |  |
| O=C1O[C@@H]2[C@@H](O)[C@H](O)O[C@@H]2[C@H]1O | inactive |  |
| CC(CN1c2ccccc2Sc2ccccc21)N(C)C (centres undefined) | inactive |  |
| C/C=C(\C)C(=O)OCc1ccccc1 | inactive |  |
| CCC(O)CO (centres undefined) | inactive |  |
| CCN(CC)c1ccc(C(=C2C=CC(=[N+](CC)CC)C=C2)c2ccc(S(=O)(=O)O)cc2S(=O)(=O)[O-])cc1 | inactive |  |
| COCCOCCOCCOCCOCCO | inactive |  |
| CCc1ccc(C=O)cc1 | inactive |  |
| O=C(Oc1ccccc1)c1ccc(O)cc1 | inactive |  |
| Cc1cccc(C)c1C | inactive |  |
| CCCCc1ccc(N)cc1 |  | 27.2 µM (active) |
| NC(N)=NC(=O)c1nc(Cl)c(N)nc1N |  | 62.6 µM (active) |
| CCCC(C)C=O (centres undefined) | inactive |  |
| O=C(O)CCCCC1CCSS1 (centres undefined) |  | 40 µM (active) |

Assay: ATG_Oct_MLP_CIS: Attagene CIS-FACTORIAL HepG2 Assay for human Octamer-Binding Transcription Factor (Oct) (AID 2282993)
Conditions: HepG2 Attagene cis-factorial Oct reporter, mRNA; actives raise or lower the signal
Outline: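 Cells of the HepG2 line express promoter-controlled reporter sequences whose mRNA levels, after 24 h treatment, are measured by RT-PCR and capillary electrophoresis. Increases and decreases are scored relative to DMSO.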

| Structure (SMILES) | outcome | AC50 |
| --- | --- | --- |
| C=COCCOCCOCCOC=C | inactive |  |
| CC(O)C(C)O (centres undefined) | inactive |  |
| Nc1cc(Cl)c(O)c(Cl)c1 |  | 100 µM (active) |
| CN(C)CCOCCN(C)C | inactive |  |
| O=C(O)Cc1cccc2ccccc12 | inactive |  |
| CNCCCC12CCC(c3ccccc31)c1ccccc12 |  | 15.4 µM (active) |
| CCCc1ccccc1O | inactive |  |
| C=C[C@@H](C)CCC=C(C)C | inactive |  |
| O=S(=O)(O)c1ccc(O)c2ncccc12 | inactive |  |
| CCC(C(=O)NC(N)=O)c1ccccc1 (centres undefined) | inactive |  |
| c1cc(C(c2ccc(OCC3CO3)cc2)c2ccc(OCC3CO3)cc2)ccc1OCC1CO1 (centres undefined) |  | 24.8 µM (active) |
| CCCCCC=CCC(=O)OC | inactive |  |
| CCC(C)CCCC(C)(C)O (centres undefined) | inactive |  |
| COCCCOc1ccnc(CS(=O)c2nc3ccccc3[nH]2)c1C (centres undefined) | inactive |  |
| CC(C)(C#N)c1cc(Cn2cncn2)cc(C(C)(C)C#N)c1 | inactive |  |
| C=C(C)C(=O)Nc1ccc(Cl)c(Cl)c1 |  | 26.5 µM (active) |
| C=CC(=O)NCOCC(C)C | inactive |  |
| CCCCCCCCCCCCN(CCCCCCCCCCCC)CCCCCCCCCCCC | inactive |  |
| CC1CCC2CC1C2(C)C (centres undefined) | inactive |  |

| Structure (SMILES) | outcome | AC50 |
| --- | --- | --- |
| c1ccc2[nH]ccc2c1 | inactive |  |
| O=c1[nH]nnc2ccccc12 | inactive |  |
| Clc1ccc(Cl)c(Cl)c1Cl | inactive |  |
| CCCCCCCCCCCCCOS(=O)(=O)O | inactive |  |
| O=C(O)CCCCCCCC(=O)O | inactive |  |
| CCN(CC)CCOC(=O)c1ccc(N)cc1 | inactive |  |
| O=C1O[C@@H]2[C@@H](O)[C@H](O)O[C@@H]2[C@H]1O | inactive |  |
| CC(CN1c2ccccc2Sc2ccccc21)N(C)C (centres undefined) |  | 38.8 µM (active) |
| C/C=C(\C)C(=O)OCc1ccccc1 | inactive |  |
| CCC(O)CO (centres undefined) | inactive |  |
| CCN(CC)c1ccc(C(=C2C=CC(=[N+](CC)CC)C=C2)c2ccc(S(=O)(=O)O)cc2S(=O)(=O)[O-])cc1 | inactive |  |
| COCCOCCOCCOCCOCCO | inactive |  |
| CCc1ccc(C=O)cc1 | inactive |  |
| O=C(Oc1ccccc1)c1ccc(O)cc1 | inactive |  |
| Cc1cccc(C)c1C | inactive |  |
| CCCCc1ccc(N)cc1 | inactive |  |
| NC(N)=NC(=O)c1nc(Cl)c(N)nc1N | inactive |  |
| CCCC(C)C=O (centres undefined) | inactive |  |
| O=C(O)CCCCC1CCSS1 (centres undefined) | inactive |  |
